The list is not random: actives were taken first. Their share in the collection is about 2.2%.
Ba/F3 V617F tox: reduce viability of Ba/F3 cells dependent on JAK2V617F. Ba/F3 EpoR-JAK2V617F viability, ATP luminescence. inhibition, % at 5.6 µM. 220,000 compounds, 1.1% hits. AID 1446;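 active means inhibition above the campaign mean plus 3 SD over all tested compounds, cut at about 24% in these data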;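 further: cytokine-independent growth of Ba/F3 cells driven by EpoR plus mutant JAK2; 0% = DMSO-treated cells and 100% = JAK inhibitor I control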
KLF5 inhibitor: inhibitors of KLF5 expression; DLD-1 KLF5 promoter-luciferase reporter, luminescence; 290,000 compounds, 0.23% hits; inhibition, % at 5 µM;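 active means inhibition above a per-plate limit of that plate's mean compound inhibition plus 3 SD, cut at about 60% in these data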;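 further: 0% = DMSO wells and 100% = LY294002 at 200 µM; higher means less KLF5 promoter-driven luciferase light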
APP 5UTR inh: APP translation inhibition | SH-SY5Y APP 5'UTR-luciferase reporter, luminescence | AID 1285 | 190,000 compounds, 0.82% hits | inhibition, % at 2 µM;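 active means inhibition above a set limit, derived from the sample mean plus 3 SD, cut at about 45% in these data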
aSyn 5UTR inh: MLPCN primary screen, SNCA 5' untranslated region; alpha-synuclein 5'UTR reporter, inhibitor activity; inhibition, % (tested at 7.5 µM); 300,000 compounds, 0.82% hits; AID 1813; in the data active means inhibition above about 60%;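 further: H4 neuroglioblastoma cells stably carrying SNCA 5'UTR luciferase fusion; 0% = DMSO wells and 100% = positive control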
IEC-6 tox: counter-screen for KLF5 inhibitors: cytotoxicity in IEC-6 cells; AID 1825; 290,000 compounds, 0.78% hits; inhibition, % at 5 µM; IEC-6 cytotoxicity, luminescence viability;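 further: 0% = plate median of test compound wells and 100% = cytotoxic reference compound wells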
BaF3 parental: reduces parental Ba/F3 cell viability, JAK2V617F counter-screen | inhibition, % at 5.6 µM | AID 1486 | CellTiter-Glo ATP luminescence | 220,000 compounds, 1.1% hits;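 active means inhibition above a per-campaign cutoff, the mean inhibition of all tested compounds plus 3 SD, cut at about 27% in these data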;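 further: 0% = DMSO wells and 100% = JAK Inhibitor I control wells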
IEC-6 cytotox cf: confirmation of cytotoxic compounds in rat IEC-6 intestinal epithelial cells; 1,900 compounds, 63% hits; inhibition, % at 5 µM; shares compounds with IEC-6 tox; AID 1907; IEC-6 rat intestinal epithelial viability, luminescence;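 further: 0% = vehicle and 100% = reference cytotoxic drug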
The depositor's hits bear a star; nt = no result given. Unless noted, no stated cut-off is given here; in the data, active means inhibition above about 22%; inactive means the rest.

SMILES	Ba/F3 V617F tox	KLF5 inhibitor	APP 5UTR inh	aSyn 5UTR inh	IEC-6 tox	BaF3 parental	IEC-6 cytotox cf
COc1cc(-c2noc(C)c2C#CC2(O)CCCCC2)cc(OC)c1OC	nt	-2	nt	14	9	nt	nt
COC(=O)N=Nc1c(O)[nH]c2ccc(Br)cc12	0	-39	nt	-26	-4	-10	nt
CC(=O)/C(C[N+]1(C)CCCCC1)=N\O	3	5	0	1	6	1	nt
CCS(=O)(=O)N1CCC(C(=O)Nc2ccc3c(c2)CCC3)CC1	nt	-31	nt	-83	-6	nt	nt
COc1cccc(CNC(=O)CCS(=O)(=O)c2cc3c(cc2C)NC(=O)CO3)c1	nt	-2	nt	-4	1	nt	nt
Cc1ccc(CN2CCCCC2C(=O)Nc2ccc(Oc3cccnc3)cc2)o1 (stereo unspecified)	nt	27	nt	-58	38*	nt	37*
O=[N+]([O-])c1cccc(S(=O)(=O)Nc2ccc(Cc3ccncc3)cc2)c1	4	-22	nt	-7	2	-3	nt
COc1cc(/C=C/c2ccc3cccc(O)c3n2)cc(Br)c1OC	nt	-63	nt	-81	-1	nt	nt
O=C(Nc1cccc(Cl)c1)Nc1cccc(C(=O)O)c1	0	6	nt	55	-6	-2	nt
CCC1=Nc2cc(C(=O)NCCCOC)ccc2Sc2ccccc21	77*	48	95*	74*	88*	79*	60*
Cc1nc(C(=O)O)cc2c1[nH]c1ccccc12	nt	nt	nt	1	nt	nt	nt
Cc1ccc(CS(=O)(=O)c2ncc(Cl)c(C(=O)Nc3nnc(C(C)C)s3)n2)cc1	nt	38	nt	-56	36*	nt	18
COc1cc(NC(=O)c2noc(C)c2[N+](=O)[O-])c(OC)cc1Cl	nt	-47	nt	-9	64*	nt	17
COc1ccc(NC(=S)NNC(=O)c2ccccc2OC(F)F)cc1	76*	-24	26	-49	39*	55*	23*
N#CC1CC(c2ccccc2)Nc2cc(Cl)ccc2N1 (stereo unspecified)	2	-64	nt	-331	40*	-1	21
COc1ccc(C2CC(=O)N(C)c3ccccc3S2)cc1 (stereo unspecified)	4	-30	-6	-38	24*	-6	9
Cc1cc(OCC(=O)N2CCC(O)CC2)c2c(C)cc(=O)oc2c1	nt	-34	nt	18	0	nt	nt
C/C(=N\NC(=O)c1ccc(Cl)c(Cl)c1)c1ccccn1	nt	50	nt	28	42*	nt	97*
O=C(CN1CCN(Cc2ccccc2)CC1)N=Nc1c(O)[nH]c2ccccc12	-1	-8	9	50	23*	6	6
O=C(Nc1ccc2nc3n(c(=O)c2c1)CCCCC3)c1cc([N+](=O)[O-])ccc1F	nt	10	nt	-42	62*	nt	16
CC1CC(C)(C)Nc2ccc(N=O)cc21 (stereo unspecified)	97*	-62	65*	32	24*	93*	21
O=c1[nH]c(-c2ccccn2)nc(C(F)(F)F)c1Br	9	60	6	44	68*	28*	24*
Cc1ccccc1C(=O)/C(C#N)=N/Nc1c(C)n(C)n(-c2ccccc2)c1=O	8	30	68*	79*	38*	8	36*
CC(C)OP(=O)(c1ccc(N(C)C)cc1)C(O)c1ccc(N(C)C)cc1 (stereo unspecified)	nt	-160	nt	5	-2	nt	nt
CCCCOC(=O)c1ccc(NC(C)=O)cc1	5	-25	-10	-6	24*	4	6
SMILES	Ba/F3 V617F tox	KLF5 inhibitor	APP 5UTR inh	aSyn 5UTR inh	IEC-6 tox	BaF3 parental	IEC-6 cytotox cf
Cc1ccc(-c2cc(C(=O)N/N=C/c3c(C)nn(-c4ccccc4)c3C)n[nH]2)s1	74*	40	92*	40	68*	82*	56*
S=c1nc[nH]c2nc[nH]c12	nt	47	nt	67*	83*	nt	69*
O=C(N/N=C\c1cccc(Cl)c1)c1n[nH]c2c1CCCC2	1	-90	-156	-152	4	7	nt
O=C(NC(Cc1ccccc1)C(=O)O)/C(=C/c1ccccc1)NC(=O)c1cccc(Br)c1 (stereo unspecified)	0	-16	-1	-9	1	8	nt
S=C(NCCN1CCOCC1)N/N=C/c1cccs1	nt	-45	nt	7	30*	nt	-15
Cc1ccc(CS(=O)(=O)c2cn(CC(=O)N3CCOCC3)c3ccccc23)cc1	nt	-42	nt	1	-4	nt	nt
CCCCn1c(O)c(/C=C2\C=NN=C2c2ccccc2)sc1=S	-3	-40	7	12	-4	1	nt
CCN1CCS/C1=C/C=C/C1=[N+](CC)CCS1	99*	-28	-14	-19	27*	81*	30*
Cc1cccc(/C=N/Nc2cc(N3CCOCC3)nc(N3CCOCC3)n2)c1	12	-16	15	-19	24*	19	94*
COc1ccc(Nc2c3c(nc4ccccc24)CCC3)cc1	nt	0	nt	35	12	nt	nt
O=C(Nc1nc(NC(=O)c2ccco2)n(-c2ccccc2)n1)c1ccccc1	36*	48	46*	79*	26*	51*	41*
Cc1nn(-c2ccc3ccccc3c2)c(=O)c2ccccc12	5	-51	-142	-183	10	4	nt
COc1cccc(CNS(=O)(=O)c2c(C)nc3sccn3c2=O)c1	nt	-5	nt	2	0	nt	nt
Nc1ncnc(N)c1N=Nc1ccccc1	nt	-65	nt	112*	36*	nt	19
O=C1NC(SCCCF)=N/C1=C/c1ccc(-n2cncn2)cc1	-4	-24	nt	37	-3	-3	nt
CC(NC(=O)c1ccc(F)cc1)C(=O)NC1=NCCS1 (stereo unspecified)	-1	-41	-4	11	-5	3	nt
COc1cc(OC)cc(C(=O)c2c(C)c(C#N)c3ccccn23)c1	nt	58	nt	52	52*	nt	18
CCOC(=O)C1=C(O)C(=O)N(c2ccc(S(N)(=O)=O)cc2)C1c1ccc(Br)cc1 (stereo unspecified)	-4	-12	nt	12	-6	-2	nt
Cc1[nH]nc(Nc2ccc(C(C)C)cc2)c1[N+](=O)[O-]	-1	-172	nt	-151	40*	-2	23*
CCN(CC)c1ccc2cc(-c3nc4ccccc4n3C)c(=O)oc2c1	69*	50	87*	-226	84*	77*	66*
CC(=O)c1ccc(N2CCN(S(=O)(=O)c3c(C)[nH]c(C)c3C(=O)N3CCCCC3)CC2)cc1	nt	-22	nt	14	-1	nt	nt
CC(=O)c1ccc(N2CCN(S(=O)(=O)c3ccc4c(c3)NC(=O)CO4)CC2)cc1	nt	-9	nt	20	2	nt	nt
O=C1C(=O)N(CCS(=O)(=O)c2ccccc2)c2ccc(Cl)cc21	nt	-15	nt	-27	40*	nt	4

Screening data as filed in PubChem.
